Measured values reported in PubChem BioAssay (Tox21).
Records with an inconclusive call do not appear. Where a call stands in place of a potency, no number is given. Values without a mark were called inactive. Active and inactive are the calls of the source. The call rests on the fitted dose curve; in most records, active means well fitted cell-killing curve with a large enough effect in the repeat runs; inconclusive means weak or mixed curves, or effect the other way; inactive means flat fitted curve, though single readings scatter.

Assays:
[1] = cAMP Responsive Elements (CRE) small molecule antagonists, cell-based qHTS assay: qHTS cell viability counter screen (AID 2060913); conditions: CRE-bla HEK293T viability, CellTiter-Glo luminescence, 5 h; series mostly up to 92.4 µM; further: nearly all actives have a fitted effect of over 40% in size
Summary of the method: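 Cytotoxicity counter screen multiplexed with the CRE-bla antagonist read: HEK293T cells in DMEM with dialyzed FBS and 25 mM HEPES were treated 3 hrs under 0.25 uM final NKH477, then viability measured by CellTiter-Glo luminescence.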

[2] = cAMP Responsive Elements (CRE) small molecule agonists, cell-based qHTS assay: qHTS cell viability counter screen (AID 2060914); conditions: CRE-bla HEK293T viability, CellTiter-Glo luminescence, 5 h; series mostly up to 92.4 µM;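 further: viability read after 3 h of compound exposure; nearly all actives have a fitted effect of over 50% in size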
Summary of the method: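 Cells are seeded and incubated 18 h, treated with compounds in DMSO for 3 h, read for the bla reporter, then given CellTiter-Glo; luminescence is measured after 30 min at room temperature.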

Structure (SMILES) | Potency [1] | Potency [2] | viability change, negative = cytotoxic [1] | activity change, negative = cytotoxicity [2]
Cc1nc(-c2ccc(OCC(C)C)c(C#N)c2)sc1C(=O)O | inactive | inactive | – | –
C(=C(c1ccccc1)c1ccccc1)c1ccccc1 | inactive | inactive | – | –
CC(=O)OCCC(C)C | inactive | inactive | – | –
CCCCN(CCN(CCCC)C(=O)N1CCOCC1)C(=O)N1CCOCC1 | inactive | inactive | – | –
C1CN(CCOCCN2CCOCC2)CCO1 | inactive | inactive | – | –
Nc1ccc([N+](=O)[O-])c(N)c1 | inactive | inactive | – | –
Nc1c(NC/C=C\COc2cc(CN3CCCCC3)ccn2)c(=O)c1=O | – | – | -0.847% [at 18.9 µM] | 0.246% [at 18.9 µM]
C=CC(C)(CCC=C(C)C)OC(=O)/C=C/c1ccccc1 (centres undefined) | inactive | inactive | – | –
CCN(CC)CCNC(=O)c1ccc(NC(C)=O)cc1 | inactive | inactive | – | –
COc1ccc(N)c([N+](=O)[O-])c1 | inactive | inactive | – | –
CN(C)c1cc(NC(=O)CNC(C)(C)C)c(O)c2c1C[C@H]1C[C@H]3[C@H](N(C)C)C(=O)C(C(N)=O)=C(O)[C@@]3(O)C(=O)C1=C2O | inactive | inactive | – | –
O=C(CCBr)N1CCN(C(=O)CCBr)CC1 | inactive | inactive | – | –
C=CCc1ccc(OC)c(OC)c1 | inactive | inactive | – | –
COc1cc(C(=O)OCCCN2CCCN(CCCOC(=O)c3cc(OC)c(OC)c(OC)c3)CC2)cc(OC)c1OC | inactive | inactive | – | –
c1ccc2cc3ccccc3cc2c1 | inactive | inactive | – | –
OCC1CCCO1 (centres undefined) | inactive | inactive | – | –
CCOC(=O)CC(=O)OCC | inactive | inactive | – | –
CC(COc1ccc(C(C)(C)C)cc1)OS(=O)OCCCl (centres undefined) | inactive | inactive | – | –
CC(=O)Nc1c(I)c(NC(C)=O)c(I)c(C(=O)O)c1I | inactive | inactive | – | –
CC(C)Nc1cccnc1N1CCN(C(=O)c2cc3cc(NS(C)(=O)=O)ccc3[nH]2)CC1 | inactive | inactive | – | –
NCCCC[C@H](N[C@@H](CCc1ccccc1)C(=O)O)C(=O)N1CCC[C@H]1C(=O)O | inactive | inactive | – | –
Cc1occc1S | inactive | inactive | – | –
CC(C)NCC(O)c1ccc(O)c(O)c1 (centres undefined) | inactive | inactive | – | –
COC1=CC(=O)C[C@@H](C)[C@]12Oc1c(Cl)c(OC)cc(OC)c1C2=O | inactive | inactive | – | –

Structure (SMILES) | Potency [1] | Potency [2] | viability change, negative = cytotoxic [1] | activity change, negative = cytotoxicity [2]
COc1ccc([C@@H]2Sc3ccccc3N(CCN(C)C)C(=O)[C@@H]2OC(C)=O)cc1 | inactive | inactive | – | –
CCCCCCC(CCCCCCCCCCC(=O)OCC(COC(C)=O)OC(C)=O)OC(C)=O (centres undefined) | inactive | inactive | – | –
CC1=C(C)C(=O)C(C(CCCCCC(=O)O)c2ccccc2)=C(C)C1=O (centres undefined) | inactive | inactive | – | –
CCC(N)(CO)CO | inactive | inactive | – | –
CC(C)C(=O)OCCOc1ccccc1 | inactive | inactive | – | –
CC(C)COC(=O)COc1cc(Cl)c(Cl)cc1Cl | inactive | inactive | – | –
CCn1cc(C(=O)O)c(=O)c2cc(F)c(N3CCNC(C)C3)c(F)c21 (centres undefined) | inactive | inactive | – | –
CSc1cnc(C)cn1 | inactive | inactive | – | –
C#CCN[C@@H]1CCc2ccccc21 | inactive | inactive | – | –
CCN(Cc1ccncc1)C(=O)C(CO)c1ccccc1 (centres undefined) | inactive | inactive | – | –
C[N+]1(CC2COC(c3ccccc3)(C3CCCCC3)O2)CCCCC1 (centres undefined) | inactive | inactive | – | –
COC(=O)C1=C(C)NC(C)=C(C(=O)OC(C)(C)CN(C)CCC(c2ccccc2)c2ccccc2)C1c1cccc([N+](=O)[O-])c1 (centres undefined) | inactive | inactive | – | –
CCCCCCCCCOCC1CO1 (centres undefined) | inactive | inactive | – | –
CN(C)c1ccc(/C=C/c2ccc([N+](=O)[O-])cc2)cc1 | – | – | 10.9% [at 8.39 µM] | 5.22% [at 8.39 µM]
CCCOC(=O)c1ccc(C(=O)OCCC)nc1 | inactive | inactive | – | –
O=c1n(CCO)c(=O)n(CCO)c(=O)n1CCO | inactive | inactive | – | –
CO[C@@]1(NC(=O)CSC[C@@H](N)C(=O)O)C(=O)N2C(C(=O)O)=C(CSc3nnnn3C)CS[C@@H]21 | inactive | inactive | – | –
CN1CCCC1=O | inactive | inactive | – | –
COCCOC(=O)C1=C(C)NC(C)=C(C(=O)OC/C=C/c2ccccc2)C1c1cccc([N+](=O)[O-])c1 (centres undefined) | inactive | inactive | – | –
O=C1N(c2ccccc2)c2ccccc2C1(Cc1ccncc1)Cc1ccncc1 | inactive | inactive | – | –
CCCCCCCCCCCC | inactive | inactive | – | –
Cc1cnc(NS(=O)(=O)c2ccc(N)cc2)nc1 | inactive | inactive | – | –
CC12CCC(CC1=O)C2(C)C (centres undefined) | inactive | inactive | – | –
